Rab9 promoter act – qHTS Assay for Rab9 Promoter Activators. AID 485297, 2010. Huh7 Rab9 promoter-luciferase reporter, luminescence, 24 h. Potency, µM (highest dose often 9.22 µM), without a hit: top-dose activation, negative = inhibition, most hits filed as activators. 320,000 compounds, 2.8% hits; also: % of control where 0% means no effect; nearly all actives have a fitted effect of over 60% in size
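Steps: seed 1500 Huh7 Rab9-luc cells per well, rest 2 h at 37 °C; add compound in DMSO; incubate 24 h; add luciferase reagent, 10 min ambient; read luminescence.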
SMN2 splice up – qHTS Assay for Enhancers of SMN2 Splice Variant Expression | HEK293 SMN2-luciferase splicing reporter, luminescence, 30-36 h | AID 1458, 2008 | 210,000 compounds, 2.8% hits | Potency, µM (highest dose often 46.1 µM), without a hit: top-dose activity change, positive = activation, usual class: activators; also: % of control where 0% means no effect; nearly all actives have a fitted effect of over 55% in size
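qHTS luciferase splicing reporter: luminescence rises when SMN2 exon 7 is included in transfected HEK293 cells. Compound exposure lasted 30-36 h at 37C, with 4.5 mM final sodium butyrate as control, followed by a ONE-Glo read.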
ELG1 genotoxic – qHTS screen for small molecules that induce genotoxicity in human embryonic kidney (HEK293T) cells expressing luciferase-tagged ELG1; Potency, µM (doses to about 46 µM), for the others: at the top dose activity change, positive = activation, actives largely listed as activators; 330,000 compounds, 1.3% hits; HEK293T ELG1-luciferase reporter, luminescence, 16 h; also: % of control where 0% means no effect; nearly all actives have a fitted effect of over 60% in size
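DMSO vehicle served as control against compound-treated ELG1-luciferase HEK293T cells; exposure lasted 16 hr at 37 °C and 5% CO2, followed by ONE-Glo luminescence detection after 30 min.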
FLuc modulator – qHTS profiling assay for firefly luciferase inhibitor/activator using purifed enzyme and Km concentrations of substrates (counterscreen for miR-21 project); Potency, µM (titrated, usually from 57.5 µM), for the others: at the highest dose activity change, negative = inhibition, usual class: inhibitors; 360,000 compounds, 6.9% hits; purified FLuc, Km substrates, luminescence inhibition;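 also: plate controls were vehicle for no effect and reference inhibitor for full effect; nearly all actives have a fitted effect of over 55% in size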
Target sequence (P08659 whole entry, looked up): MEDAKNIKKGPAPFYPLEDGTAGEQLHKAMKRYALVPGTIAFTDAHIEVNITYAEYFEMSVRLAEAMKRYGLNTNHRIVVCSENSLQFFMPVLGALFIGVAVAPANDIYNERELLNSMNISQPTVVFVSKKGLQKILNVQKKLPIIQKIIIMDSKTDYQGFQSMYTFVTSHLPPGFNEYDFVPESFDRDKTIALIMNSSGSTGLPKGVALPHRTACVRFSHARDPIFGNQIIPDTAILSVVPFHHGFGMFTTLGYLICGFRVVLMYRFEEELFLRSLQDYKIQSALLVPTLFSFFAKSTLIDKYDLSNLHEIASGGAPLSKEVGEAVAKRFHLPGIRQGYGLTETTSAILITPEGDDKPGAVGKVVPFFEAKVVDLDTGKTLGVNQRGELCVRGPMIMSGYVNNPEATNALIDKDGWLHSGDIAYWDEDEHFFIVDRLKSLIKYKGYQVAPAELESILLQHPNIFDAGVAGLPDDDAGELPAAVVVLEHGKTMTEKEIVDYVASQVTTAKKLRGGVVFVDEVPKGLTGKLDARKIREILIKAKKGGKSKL
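Biochemical qHTS of compounds, final roughly 60 µM downward over six points, against 10 nM purified firefly luciferase using Km concentrations of substrates (10 uM D-luciferin, 10 uM ATP) in Tris acetate pH 7.5 buffer; luminescence output.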
NPC1 promoter act – qHTS Assay for NPC1 Promoter Activators; AID 485313, 2010; Potency, µM (highest dose often 9.22 µM), without a hit: top-dose activation, actives largely listed as activators; Huh7 NPC1 promoter luciferase reporter, 24 h; 320,000 compounds, 2.4% hits; also: % of control where 0% means no effect; nearly all actives have a fitted effect of over 60% in size
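Luminescence read-out of NPC1 promoter-driven luciferase in stably transfected Huh7 cells; compounds delivered in DMSO and left 24 h at 37C, 5% CO2, qHTS titration format.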
KinaseGlo FLuc – Counterscreen for Luciferase (Kinase-Glo TM) Inhibition; Luciferin 4-monooxygenase (Photuris pensylvanica), Q27757; Kinase-Glo luciferase, ATP luminescence, 8 min; Potency, µM (doses to about 38.3 µM), inactives show at the top dose activity change, negative = inhibition, most hits filed as inhibitors; 200,000 compounds, 0.28% hits; also: % is scaled to controls: 0 for no effect and ±100 for the full control effect; nearly all actives have a fitted effect of over 60% in size
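Luminescence was the read-out, taken after 8-minute incubation at ambient temperature. Luciferase turned over luciferin with 10 uM ATP in imidazole pH 7.2 buffer containing KCl, MgCl2, Tween 20 and BSA.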
* hit, by the source's call; u = inconclusive; x = no result given; [ ] = remark or other dose. Most compounds without a hit are left out; they make up all but 7.5% or so of the library. Calls follow the shape of the dose curve; as a rule, active = well fitted curve in the direction sought with a large enough effect; inconclusive = small, poorly fitted or top-dose-only effect, or another doubt; inactive = no such curve, though single readings can be large; an effect the other way counts as inactive or inconclusive. Potency is read from the fitted curve at half-maximal effect.

SMILES	Rab9 promoter act	SMN2 splice up	ELG1 genotoxic	FLuc modulator	NPC1 promoter act	KinaseGlo FLuc
COc1ccc(OC)c(-c2csc(NC(=O)c3ccccc3F)n2)c1	-3%	x	8%	15µM*	0%	x
Nc1c(C(=O)Nc2ccccc2F)sc2nc3c(cc12)CCCCCC3	x	8%	x	-5%	x	x
CCOC(=O)N/N=C/c1c(C)nn(-c2cccc(C(F)(F)F)c2)c1Cl	-25%	-66%	0%	-4%	-24%	4%
O=C(C1CCCO1)N1CCN(c2c3c(nc4cc(-c5ccc(F)cc5)nn24)CCC3)CC1 (centres undefined)	2%	-2%	0%	4.8µM*	1%	4%
Cc1ccc2oc3c(c(=O)c2c1)C(c1cccc(O)c1)N(Cc1ccccc1Cl)C3=O (centres undefined)	x	-5%	x	1%	x	x
Cc1cc(C(=O)CN2C(=O)C(=O)N(CC(C)C)C2=O)c(C)n1C1CC1	23%	x	17%	u	12%	x
Brc1ccc(-c2csc(N/N=C/c3ccco3)n2)cc1	u	u	4%	u	u	1%
CCOc1ccc(CCNC(=O)CN2C(=O)NC3(CCCCC3)C2=O)cc1OCC	0%	x	-1%	8%	1%	x
Cc1ccc(NC(=O)c2ccc(C(=O)c3ccccc3)cc2)nc1	28%	x	u	19µM*	30%	x
O=C(Nc1cccc(-c2nc3ccccc3o2)c1)C(F)(F)F	x	2%	x	u	x	x
COc1cc(/C=N/NC(=O)c2ccc(CSc3nc4ccccc4[nH]3)cc2)cc(OC)c1OC	1%	u	-18%	u	1%	-1%
COC(=O)Sc1nnc(-c2ccc(Br)cc2)o1	1%	-15%	7%	19µM*	2%	-1%
O=C(CSc1nc2ccccc2o1)Nc1nc(-c2ccccc2)cs1	2%	u	u	21µM*	15%	-3%
N#Cc1ccc(-c2csc(N3CCC(C(N)=O)CC3)n2)cc1	x	x	x	-10%	x	x
COC(=O)[C@@]1(Cc2ccccc2)C=C[C@@H](C)N1C(=O)c1ccccc1	x	-40%	x	x	x	-7%
Cc1nc2ccccc2cc1OCc1ccccc1	-12%	-63%	-2%	17µM*	-9%	-2%
O=C1C(Cl)=C(N2CCCCC2)C(=O)N1Cc1ccccc1	-3%	-25%	-1%	-2%	-6%	-7%
O=C(Nc1ccccc1O)c1csc2c1CCCC2	u	16µM*	u	9.5µM*	u	-2%
COc1cc2[nH]c(C(=O)NCC3CCCO3)cc2c(OC)c1OC (centres undefined)	-1%	x	7%	5%	-4%	x
CCOC(=O)Cn1c(=O)n(C2CCCCC2)c2nc(-c3c(F)cccc3Cl)nc(C(N)=O)c21	x	x	x	-6%	x	x
NS(=O)(=O)c1cc2c(cc1Cl)=NC(CCC(=O)O)=NS=2(=O)O	x	-8%[9.22 µM]	x	x	x	-4%[7.66 µM]
CC1CCN(C(=O)COC(=O)c2c[nH]c3ccccc23)CC1	u	x	18%	u	u	x
CC(C)(C)NC(=O)NC(=O)CSc1nnc(COc2ccccc2Cl)o1	-7%	13%	-3%	17µM*	-2%	-6%
CCCCNC(=O)c1cnn2c(C)c(Cc3c(C)cc(C)cc3C)c(C)nc12	x	x	x	-10%	x	x
O=C(NCc1csc(-c2ccccc2)n1)c1cc(F)cc2c1OCOC2	u	x	19%	19µM*	u	x
Cc1cc(C)cc(Nc2ncc3c(n2)CCCC3=O)c1	4µM*	2.5µM*	u	3.4µM*	4µM*	-2%
CCN(CC(=O)NCc1cccs1)C(=O)CCCOc1ccc(C(C)(C)C)cc1	-5%	x	-2%	u	0%	x
Nc1nc(-c2nc3ccccc3[nH]2)cs1	1.1µM*	16µM*	2.1µM*	5.4µM*	1.3µM*	-20%
